Screening data from PubChem.
Only some compounds are listed: those with a hit (about 19% of all), similar ones and a draw of the others.
HT1080-NT tox – qHTS for induction of synthetic lethality in tumor cells producing 2HG: qHTS for the HT-1080-NT fibrosarcoma cell line; HT-1080-NT fibrosarcoma viability, CellTiter-Glo ATP luminescence, 48 h; Potency, µM (series often up to 46.1 µM), without a hit: at the top dose activity, negative = less viability, hits mostly cytotoxic; 360,000 tested, 1.6% active; AID 686970, 2013;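 further: NT is the 2HG producing partner of a matched IDH1 knockdown line; potency means the concentration at half of the fitted maximal effect; 0% = DMSO-treated cells and -100% = media-only wells without cells; nearly all actives have a fitted effect of over 55% in size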
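Luminescent CellTiter-Glo readout after 48 hours of compound exposure at 37 degrees C defined viability of HT-1080-NT cells. Activity was normalized to DMSO wells and cell-free media wells; concentration-response curves were fitted and assigned curve classes.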
uPA surface inh – qHTS for Inhibitors of Cell Surface uPA Generation; cell surface uPA generation assay, qHTS; Potency, µM (top dose mostly 38.3 µM), without a hit: at the top dose activity change, negative = inhibition, actives largely listed as inhibitors; 330,000 tested, 0.31% active; AID 540303, 2011; active means well fitted inhibition curve with a large enough effect; inconclusive means small, poorly fitted or top-dose-only effect; inactive means no such curve, though single readings can be large or run the other way; tested in mouse RAW 264.7 cells; further: potency means the concentration at half of the fitted maximal effect; nearly all actives have a fitted effect of over 55% in size
DT40 TDP1 no CPT – qHTS for Inhibitors of human tyrosyl-DNA phosphodiesterase 1 (TDP1): qHTS in cells in absence of CPT; 420,000 tested, 15% active; Potency, µM (doses to about 46.2 µM), for the others: at the highest dose activity change, negative = growth inhibition, actives largely listed as inhibitors; DT40 Tdp1-/- hTDP1 cells, no CPT, ATP luminescence, 48 h; AID 686978, 2013; further: potency means the concentration at half of the fitted maximal effect; nearly all actives have a fitted effect of over 55% in size
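Luminescent ATP content (CellTiter-Glo) served as the growth readout. Knockout chicken DT40 cells expressing human TDP1 were exposed to compounds without camptothecin for a minimum 48 hr at 37 °C.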
HT1080 IDH1KD tx – qHTS for induction of synthetic lethality in tumor cells producing 2HG: qHTS for the HT-1080-IDH1KD cell line; HT-1080 IDH1 knockdown viability, ATP luminescence, 48 h; Potency, µM (titrated, usually from 46.1 µM), for inactives: top-dose activity, negative = toxicity, actives largely listed as cytotoxic; 360,000 tested, 2% active; AID 686971, 2013;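 further: potency means the concentration at half of the fitted maximal effect; 0% = DMSO wells and -100% = cell-free medium wells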
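IDH1KD HT-1080 cells, 750/well, RPMI + 5% FBS; compound pinned after 2 h settling; 48 h, 37 °C; CellTiter-Glo luminescence; % activity normalised to DMSO and no-cell wells; curves fitted, classed by r2 and efficacy.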
IL-1B inflam inh – qHTS for Inhibitors of Inflammasome Signaling: IL-1-beta AlphaLISA Primary Screen; 360,000 tested, 4.7% active; THP-1 LPS/ATP IL-1B secretion, AlphaLISA, 16 h; stronger effect = lower value; activity change, % at 57.5 µM; in the data active means activity change below about -50%; inconclusive means mostly about -30% to -49%
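Secreted IL-1B measured by AlphaLISA bead assay after 16 h compound exposure of THP-1 cells; compounds (final up to 57.5 uM) added 1 h before LPS (250 ng/mL) and ATP (1.25 mM) stimulation; lower signal means less secretion.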
TDP1 cell CPT – qHTS for Inhibitors of human tyrosyl-DNA phosphodiesterase 1 (TDP1): qHTS in cells in presence of CPT | chicken DT40 Tdp1-/-;hTDP1 cells + 20 nM CPT, ATP luminescence, 48 h | Potency, µM (titrated, usually from 46.2 µM), for inactives: at the top dose activity change, negative = growth inhibition, actives largely listed as inhibitors | 420,000 tested, 12% active | AID 686979, 2013; further: potency means the concentration at half of the fitted maximal effect; nearly all actives have a fitted effect of over 55% in size
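Chicken DT40 Tdp1-/- cells complemented with human TDP1, 400 cells/well, exposed to compounds plus 20 nM camptothecin for at least 48 h at 37 C; viability read as ATP content by CellTiter-Glo luminescence.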
* = called active by the depositor; ! = a repeat was not active; [ ] = another dose, or the depositor's remark. Unless noted, the call rests on the fitted dose curve; in most records, active means well fitted curve in the direction sought with a large enough effect; inconclusive means small, poorly fitted or top-dose-only effect, or another doubt; inactive means no such curve, though single readings can be large; an effect the other way counts as inactive or inconclusive. Unless noted, on the % scale 0 is the no-effect control and ±100 the full control effect.

`Cc1noc(C)c1C(=O)NC1=NCCS1` gave HT1080-NT tox -1%, uPA surface inh 6%, DT40 TDP1 no CPT 10%, HT1080 IDH1KD tx -4%, IL-1B inflam inh 5 and TDP1 cell CPT 2%.
Screening COc1cc(NS(=O)(=O)c2ccc(OC)c(C)c2C)c(OC)cc1Cl returned HT1080-NT tox 2.3µM*, uPA surface inh -13%, DT40 TDP1 no CPT 3.3µM*, HT1080 IDH1KD tx 2.3µM*, IL-1B inflam inh -4 and TDP1 cell CPT 4.6µM*.
CCc1ccc(NC(=O)CCc2ccc(CC)o2)cc1 was read as HT1080-NT tox 8%, uPA surface inh -5%, DT40 TDP1 no CPT -13%, HT1080 IDH1KD tx 0%, IL-1B inflam inh 3 and TDP1 cell CPT -12%.
`Cc1cc(C)c(C(=O)N2CCCC(N3CCN(c4ccc(F)cc4)CC3)C2)o1` (stereo not drawn) gave HT1080-NT tox -17%, uPA surface inh 3%, DT40 TDP1 no CPT 16µM*, HT1080 IDH1KD tx -28%, IL-1B inflam inh -6 and TDP1 cell CPT inconclusive.
`O=C(CSc1nc2ccccc2c2nc(-c3ccccc3)nn12)Nc1ccc(F)cc1` gave DT40 TDP1 no CPT 15µM* and TDP1 cell CPT inconclusive.
COc1ccccc1N1CCN(S(=O)(=O)CCNC(=O)CC2CCCCC2)CC1 was read as HT1080-NT tox 4%, uPA surface inh 1%, DT40 TDP1 no CPT 16µM*, HT1080 IDH1KD tx 24%, IL-1B inflam inh -3 and TDP1 cell CPT 16µM*.
For C/C(Cc1ccccc1)=N\NC(=O)CNC(=O)c1ccccc1Br the results were HT1080-NT tox -7%, uPA surface inh -4%, DT40 TDP1 no CPT 18%, HT1080 IDH1KD tx -1%, IL-1B inflam inh -6 and TDP1 cell CPT -30%.
`COc1ccc(CNC(=O)c2ccc(CNS(=O)(=O)c3ccc(OC)cc3)cc2)cc1` gave DT40 TDP1 no CPT -3% and TDP1 cell CPT -8%.
`C=C[C@@H]1c2ccccc2N(S(=O)(=O)c2ccc(C)cc2)[C@H](c2ccccc2)C1(C#N)C#N` gave HT1080-NT tox 8%, uPA surface inh 8%, DT40 TDP1 no CPT 21µM*, HT1080 IDH1KD tx 4%, IL-1B inflam inh 20 and TDP1 cell CPT 7.9µM*.
C/C(=N\NC(=O)c1cccc2ccccc12)c1cccs1 was read as HT1080-NT tox inconclusive, uPA surface inh 6%, DT40 TDP1 no CPT 8%, HT1080 IDH1KD tx inconclusive, IL-1B inflam inh -1 and TDP1 cell CPT 11%.
`CC(N)CCCP(=O)(O)O` (stereo not drawn) gave DT40 TDP1 no CPT -11% and TDP1 cell CPT -21%.
Screening CCOC(=O)c1c(-c2ccccc2Cl)csc1NC(=O)c1cc(S(=O)(=O)N2CCOCC2)ccc1C returned HT1080-NT tox 2%, uPA surface inh 3%, DT40 TDP1 no CPT 7.3µM*, HT1080 IDH1KD tx 1%, IL-1B inflam inh inactive and TDP1 cell CPT 10µM*.
COc1ccc(-c2cc(C(F)(F)F)nc(NCc3ccco3)n2)cc1OC was read as HT1080-NT tox 0%, uPA surface inh -10%, DT40 TDP1 no CPT -27%, HT1080 IDH1KD tx -9%, IL-1B inflam inh 39 and TDP1 cell CPT 5%.
`NNC(=O)COc1ccc(F)cc1` gave HT1080-NT tox -4%, uPA surface inh -1%, DT40 TDP1 no CPT -1%, HT1080 IDH1KD tx -28%, IL-1B inflam inh 9 and TDP1 cell CPT -8%.
For c1csc(-c2csc3ncnc(NCCCN4CCOCC4)c23)c1 the results were HT1080-NT tox inconclusive, DT40 TDP1 no CPT 13µM*, HT1080 IDH1KD tx inconclusive, IL-1B inflam inh -6 and TDP1 cell CPT 16µM*.
O=C(Nc1c(F)cc(F)cc1Br)c1cc(S(=O)(=O)N2CCN(c3ccccn3)CC2)ccc1F was read as HT1080-NT tox -6%, uPA surface inh -20%, DT40 TDP1 no CPT 26µM*, HT1080 IDH1KD tx -4%, IL-1B inflam inh -26 and TDP1 cell CPT inconclusive.
For Cc1cc(C)c(NC(=O)Cn2c(=O)n(Cc3ccc(C(=O)NCc4ccco4)cc3)c(=O)c3sccc32)c(C)c1 the results were DT40 TDP1 no CPT -47% and TDP1 cell CPT inconclusive.
Screening Cc1ccc(NC(=O)CCc2nnc3n(CC(C)C)c(=O)c4ccccc4n23)cc1C returned DT40 TDP1 no CPT 23µM* and TDP1 cell CPT 26µM*.
Screening COc1cc(C(O)c2nc(-c3cccc(C#N)c3)cs2)ccc1F (stereo not drawn) returned HT1080-NT tox -25%, DT40 TDP1 no CPT inconclusive, HT1080 IDH1KD tx 5%, IL-1B inflam inh -12 and TDP1 cell CPT inconclusive.
Screening COc1ccccc1C1NC(c2ccc3c(c2)OCO3)=CC(c2ccccc2O)N1 (stereo not drawn) returned DT40 TDP1 no CPT 10µM* and TDP1 cell CPT 11µM*.
`Nc1nc(Nc2cccc(F)c2)nc(N2CCOCC2)c1[N+](=O)[O-]` gave HT1080-NT tox 1%, uPA surface inh -2%, DT40 TDP1 no CPT -40%, HT1080 IDH1KD tx -8%, IL-1B inflam inh 2 and TDP1 cell CPT 22%.
`O=C(CN1C(=O)NC2(CCCC2)C1=O)N1CCN(c2ccc(C(F)(F)F)cc2[N+](=O)[O-])CC1` gave HT1080-NT tox -6%[9.24 µM], uPA surface inh 7%, DT40 TDP1 no CPT 8.2µM*, HT1080 IDH1KD tx -1%, IL-1B inflam inh -8 and TDP1 cell CPT 13µM*.
Cc1cc(C)c(-c2n[nH]c3c2C(c2ccccc2F)N(Cc2ccco2)C3=O)c(O)c1 (stereo not drawn) was read as DT40 TDP1 no CPT 21µM* and TDP1 cell CPT 21µM*.
For CCCCCCCCCC[n+]1ccc(/C=C/c2ccc(N(C)C)cc2)c2ccccc21 the results were DT40 TDP1 no CPT 0.32µM* and TDP1 cell CPT 0.35µM*.
